Several values for one entry are separate records, joined by “and”; a condition that tells them apart may be missing. Equal values may be shown once. Results filed as inconclusive are left out. Where a call stands in place of a potency, no number is given. Activity calls are given as the source filed them. Calls come from the whole dose curve.
Potency is the fitted concentration of half-maximal effect.

The experiment in a line: qHTS assay to identify small molecule antagonists of the estrogen receptor alpha (ER-alpha) signaling pathway using the BG1 cell line (AID 743080).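 Note: BG1 cells stimulated with 17beta-estradiol alongside compound; nearly all actives have a fitted effect of over 25% in size.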 The conditions noted are these: BG1Luc4E2 ERE-luciferase antagonist mode, luminescence; activity change, negative = inhibition: at 70.3 µM (top of the series) unless noted. An excerpt: National Center for Advancing Translational Sciences [NCATS]
NIH Chemical Genomics Center [NCGC]
U.S. Environmental Protection Agency [EPA]
National Institutes of Environmental Health Sciences [NIEHS]
National Toxicology Program [NTP]
U.S. Food and Drug Administration [FDA]
Estrogen receptor (ER), a nuclear hormone receptor, plays an important role in development, metabolic homeostasis and reproduction. Endocrine disrupting chemicals (EDCs) and their interactions with steroid hormone receptors like ER causes disruption of normal endocrine function. Therefore, it is important to understand the effect of environmental chemicals on the ER signaling pathway. To identify ER antagonists, BG1-Luc-4E2 cell line (provided by Dr. Michael Denison from University of California) has been used to screen the Tox21 10K compound library. BG1Luc4E2 cell line endogenously expresses full-length ER-alpha and is stably transfected with a plasmid containing four estrogen responsive elements (ERE) upstream of a luciferase reporter gene.
Tox21 Assay Protocol Summary:
BG1-Luc-4E2 cells were cultured in phenol red free assay medium containing 10% charcoal stripped FBS for 5 days before the assay was performed. The cells were dispensed at 4,000 cells/4 uL of assay medium per well into white wall/solid-bottom 1536-well plates using a Multidrop Combi (ThermoFisher Scientific, Waltham, MA) dispenser. The assay plates were incubated at a 37C and 5% CO2 for 24 h, and then 23 nL of compounds dissolved in DMSO, positive controls or DMSO only was transferred to the assay plate using a Pintool station (Kalypsys, San Diego, CA), followed by addition of 1 uL of 17beta-estradiol in assay medium using a Flying Reagent Dispenser (Aurora Discovery, San Diego, CA). After the plates were incubated at 37 C and 5% CO2 for 21.5 h, 1 uL of CellTiter-Fluor reagent (Promega, Madison, WI) of measuring cytotoxicity was added using Flying Reagent Dispenser (FRD) to each well. The assay plates were incubated at 37 C and 5% CO2 for additional 30 min and the fluorescence intensity was quantified by a ViewLux plate reader (PerkinElmer, Shelton, CT). For measuring luciferase reporter gene activity, 4 uL of ONE-Glo reagent (Promega) was added to each plate using an FRD and luminescence was quantified by a ViewLux plate reader after 30 min incubation at room temperature.
On the technique in general: qHTS replaces the single test concentration by a dilution series.
For the compound `CC(Cl)(Cl)C(=O)O`, the Potency result was “inactive”. The same measure, in the same setting: to `C[N+](C)(C)Cc1ccccc1` belongs “inactive”; to `CNC`, “inactive”.

With `Nc1ccc(Cl)cc1`, the Potency entry was “inactive”. For `Nc1ccc(-c2ccc(N)c(Cl)c2)cc1Cl`, the Potency was 64 µM (active). `Oc1ccccc1-c1ccccc1`: the Potency result is “inactive”.

With `CCCCCCCCCCCCCC[P+](CCCCCC)(CCCCCC)CCCCCC`, the Potency is 4.88 µM (active) and 3.89 µM (active) and 3.43 µM (active).

Turning to `O=C(O)c1nc(Cl)ccc1Cl`, the Potency result is “inactive”.

In the case of `OCCOc1ccccc1`, the Potency entry was “inactive”.

Take `CCNc1nc(Cl)nc(NCC)n1`: the Potency result was “inactive”. Turning to `CC[n+]1ccccc1`, the Potency entry was “inactive”.

As for `O=P1(N(CCCl)CCCl)NCCCO1` (stereo unspecified), the Potency result was “inactive”. As for `COCC(=O)N(c1c(C)cccc1C)C(C)C(=O)OC` (stereo unspecified), the Potency entry was “inactive”. On the same count and under the same terms, to `O=C(O)C(Cl)Cl` belongs “inactive”. Regarding `Cc1cc(Cl)ccc1OCC(=O)O`, the Potency result is “inactive”. For `CCC(=O)C(CC(C)N(C)C)(c1ccccc1)c1ccccc1` (stereo unspecified), the Potency result is “inactive”. Same read-out and setting: to `CCCn1cc[n+](C)c1` belongs “inactive”; to `COP(=O)(OC)OC=C(Cl)Cl`, “inactive”; to `C[C@]12CCC(=O)C=C1CC[C@@H]1[C@@H]2CC[C@]2(C)C(=O)CC[C@@H]12`, “inactive”.

On to `C1CCC(NC2CCCCC2)CC1`, for which the Potency result is “inactive”. As for `CCCCCCCCCCn1cc[n+](C)c1`, the activity change, negative = inhibition is -3.71% [at 95 µM] (active).
